# Bioassay records (PubChem)
# Rows were chosen to be rich in hits. Some 20% of all compounds tested hit in one or more screens of this group.
# Shiga inhibitor: Shiga toxin inhibition; Vero cells, Shiga toxin protein synthesis inhibition reporter; inhibition, % at 38.7 µM; hit rate 9.2% among 290,000; AID 2315; in the data active = inhibition mostly above about 28%, no sharp cut-off; inactive = mostly below about 43%; note: 0% is about no effect
# Pf growth 48h: P. falciparum growth inhibition at 48 hours (one generation); hit rate 5.9% among 310,000; Potency, µM (series often up to 28.7 µM), inactives show at the highest dose activity change, negative = inhibition, most hits filed as inhibitors; P. falciparum luciferase growth in erythrocytes, 48 h; note: potency is the fitted concentration of half-maximal effect; % is set by controls: 0 for no effect and ±100 for the full control effect
#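 Erythrocytes infected with P. falciparum carrying an integrated firefly luciferase reporter (2% hematocrit, 0.1% parasitemia final) were exposed to compounds in RPMI 1640 with 0.5% Albumax at 37 C, 5% CO2. Growth inhibition was scored as reduced luminescence.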
# CHX counter: counter-screen hit for Shiga toxin inhibitors, cycloheximide | cell reporter, cycloheximide protein synthesis inhibition counterscreen | AID 2314 | max response, % | hit rate 12% among 300,000; in the data active = max response mostly above about 13%, no sharp cut-off; inactive = mostly below about 14%; note: read at 38.3 µM for the half of the compounds with a filed dose; 0% is about no effect
# Pf growth 96h: P. falciparum growth inhibition at 96 hours. P. falciparum luciferase reporter growth, 96 h. Potency, µM (highest dose often 28.7 µM), for the others: at the top dose activity change, negative = inhibition, actives largely listed as inhibitors. hit rate 6.9% among 320,000. AID 504834; note: potency is the fitted concentration of half-maximal effect; % is set by controls: 0 for no effect and ±100 for the full control effect
#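 Parasite growth measured via integrated firefly luciferase reporter in P. falciparum. Infected erythrocytes at 2% hematocrit, 0.05% parasitemia final were treated 96 hours at 37 C under 5% CO2, and luminescence was read.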
# HCMV antiviral: blocks human cytomegalovirus replication; HFF cells, HCMV-luciferase reporter, 72 h; active compounds read low; activity change, negative = inhibition, % at 57.5 µM; hit rate 4.5% among 410,000; AID 1259415; in the data active = activity change below about -60%; inconclusive = no clear call, values can overlap the other calls; inactive = above about -39%; note: % is set by controls: 0 for no effect and ±100 for the full control effect
#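 Human foreskin fibroblasts infected with luciferase-reporter HCMV at MOI 1 PFU/cell, compounds at two doses. Luciferase measured 72 h post infection; normalized to buffer-only basal and Salinomycin (10uM) controls.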
# * = called active by the depositor; ? = inconclusive; . = no result shown; + = active, no number; [ ] = dose if it differs, or a comment. Unless noted, calls come from the whole dose curve; as a rule, active = well fitted inhibition curve with a large enough effect; inconclusive = small, poorly fitted or top-dose-only effect, or another doubt; inactive = no such curve, though single readings can be large or run the other way.
SMILES,Shiga inhibitor,Pf growth 48h,CHX counter,Pf growth 96h,HCMV antiviral
CCCC1CC(=O)OC1(C)C(=O)CSc1n[nH]c(-c2ccccc2)n1 (centres undefined),66*,26%,21,-8%,25
C#CCNC(=O)C1=C[C@@H](C2CCCCC2)C[C@@H](OCc2ccc(CO)cc2)O1,14,?,6,-8%,7
Cc1ccc(S(=O)(=O)N2CCN(Cc3cc(C(C)(C)C)ccc3O)CC2)cc1,-17,12µM*,1,?,-36
Cc1ccc(C(=O)Nc2nc(C(N)Cc3ccc(C(F)(F)F)cc3)cs2)cc1 (centres undefined),.,.,.,.,-23
CC1CN(c2nc3ccccn3c(=O)c2/C=C(\C#N)S(=O)(=O)c2ccccc2)CC(C)O1 (centres undefined),-7,-12%,2,63%,15
O=C(C1=C[C@H](c2ccccc2)C[C@H](OCCCCO)O1)N1CCN(Cc2ccc3c(c2)OCO3)CC1,-5,?,1,?,-24
CCN(CC)C(=O)C1CCN(C(=O)c2oc3ccc(C)cc3c2C)CC1,16,25%,17*,-21%,64
O=C(C1CCN(Cc2ccc(F)cc2)CC1)N(CCO)Cc1ccccc1,-7,-17%,12,.,-9
Cc1cc(C(=O)Nc2ccon2)c(C)o1,13,2%[5.75 µM],12,?,-3
COc1ccc(C(O)c2ncc(-c3ccccc3Cl)[nH]2)cc1F (centres undefined),.,.,.,.,-102*
O=C(O)CCCCCN1C(=O)CSC1=S,-21,2%,-5,?,-81*
COc1ccc(NC2CCCN(C(=O)CCC3=NNC(=O)CC3)C2)cc1 (centres undefined),-11,-1%,6,23%,.
N=c1c2c(-c3ccccc3)c(-c3ccccc3)n(Cc3ccco3)c2ncn1Cc1ccco1,-23,3.7µM*,-4,?,-13
Cc1[nH]n(-c2ccccc2)c(=O)c1C=NCc1ccco1,98*,75%,41*,12%,.
Fc1ccc(C2=NNC(=NCc3ccccc3)SC2)cc1F,64*,?,34*,?,?
Cc1ccc(CNC(=O)CCn2cc(-c3ccc(C)cc3)nc2-c2ccncc2)cc1,1,?,-2,9.3µM*,-10
S=C(NCCc1ccccc1)NCc1cccs1,+,49%,54*,28%,-23
CCC[C@@H]1C[C@@H](C(=O)N[C@@H](C2O[C@H](SC)[C@H](O)[C@@H](O)[C@H]2O)[C@H](C)Cl)N(C)C1 (some centres undefined),14,?,-1,?,.
Cc1ccc(N2C(=O)NC(=O)/C(=C/C=C/c3ccco3)C2=O)cc1,26*,7%,24*,0%,-98*
Cc1nc2ccc(NC(=O)c3ccc(Br)o3)cc2s1,66*,89%,36*,162%,42
O=C(CCS(=O)(=O)c1cccs1)Nc1ccc(C(=O)Nc2ccccc2F)cc1,.,.,.,.,46
CCc1ccccc1NC(=O)c1noc(C(C)C)c1[N+](=O)[O-],21,9%,5,-12%,-32
O=C(c1cc(-c2ccc(Cl)cc2Cl)on1)N1CCCCCC1,99*,123%,38*,55%,60
CCOC(=O)CSc1nnnn1-c1cc(OC)c(Cl)cc1OC,-5,?,-2,-17%,-33
Cc1ccc(N2C(=O)C3CCCN3C2=S)cc1C (centres undefined),28,-23%,16*,-28%,7
SMILES,Shiga inhibitor,Pf growth 48h,CHX counter,Pf growth 96h,HCMV antiviral
CC1CCCCC1NC(=O)CCS(=O)(=O)c1cc2c(cc1Cl)NC(=O)CO2 (centres undefined),-4,5%,-2,-5%,-13
Cc1oc2cc3oc(=O)c(CCC(=O)NCCc4ccccc4F)c(C)c3cc2c1C,.,.,.,.,-16
CC(NC(=O)CCNC(=O)c1ccccc1Cl)C1CC2CCC1C2 (centres undefined),14,5%,-2,-24%,-14
Cc1ccc(N2CCN(C3=NC(=O)C(Cc4ccccc4)S3)CC2)cc1 (centres undefined),-9,?,-1,?,-27
COc1ccc(N2C(=O)CC2(/C=C/c2ccccc2OC)C(=O)NC2CCCC2)cc1 (centres undefined),-2,12µM*,3,27%,20
O=C(Cc1n[nH]c(=O)c2ccccc12)OCC(=O)c1ccc2c(c1)OCCO2,33,10%,13,-1%,-87*
COc1ccc(C(=O)Nc2ccc3nc4c(c(Nc5ccccc5OC)c3c2)CCCC4)c(OC)c1,.,.,.,.,-9
CCCCn1c(CCl)nc2cc(S(=O)(=O)N3CCOCC3)ccc21,.,.,.,.,-23
CCCCSc1nnc(CNC(=O)C23CC4CC(CC(C4)C2)C3)n1Cc1ccccc1,13,13µM*,-4,?,29
Cc1ccn2c(=O)nc(SCC(=O)N3CCN(c4ccccc4)CC3)nc2c1,.,?,.,-7%,-3
CC(=NNC(=S)Nc1ccccc1)c1ccccn1,.,.,.,.,-98*
CN(Cc1ccco1)C(=O)CC[C@H]1O[C@@H](n2ccc(=O)[nH]c2=O)[C@H](O)[C@@H]1O,.,.,.,.,3
CN(C(=O)c1cc(COc2c(F)cccc2F)on1)C1CCOC1 (centres undefined),32,46%,30*,3%,42
Cc1ccccc1SCC(=O)Nc1cc(S(=O)(=O)N2CCOCC2)ccc1N1CCOCC1,-5,8.3µM*,1,?,-20
O=C(NNC(=O)c1cccs1)c1ccc2ccccc2c1,51*,60%,29*,1.7µM*,-4
Cc1ccccc1/C=N\NC(=O)c1ccccc1-n1cccc1,29,28%,10,?,25
CC/C(=C\C1CCCCC1)C(NP(=O)(c1ccccc1)c1ccccc1)c1ccccc1 (centres undefined),-13,9.3µM*,-6,6.6µM*,8
CC(C)CC1COC(=O)N1 (centres undefined),-7,35%,-2,7%,-9
Cn1c(CCn2ccccc2=O)nc2cc(NC(=O)COc3ccccc3)ccc21,18,-1%,29*,10µM*,0
O=C(Nc1ccccc1C(F)(F)F)c1ncoc1-c1ccco1,.,.,.,.,-16
COc1ccc(O)c(/C=N/NC(=S)Nc2cccnc2)c1,91*,?,34*,0.52µM*,0
CCOc1ccc(NC(=O)c2cn(-c3ccc(OCC)cc3)c(=O)c3cc(OC)c(OC)cc23)cc1,1,?,2,3.3µM*,-24
CCc1ccc2nc(NC(=O)CSCc3c(C)noc3C)sc2c1,68*,2%,21*,30%,30
CC(=O)Nc1ccc(-c2cc(NC(C)=O)n(-c3ccccc3)n2)cc1,-18,8%,-2,45%,-16
O=[N+]([O-])c1cc(Br)c(OCc2nnc(-c3ccccc3)o2)c(Br)c1,8,?,11,-4%,6
Cc1cccc(OCC(=O)Nc2ccc3c(c2)nc(CCN2CCC(C)CC2)n3C)c1,-2,?,-2,?,-69*
O=C(CCn1nc(-c2ccc(Cl)cc2)ccc1=O)N1CCN(c2ccccc2)CC1,-3,?,1,-8%,?
CC(=O)Nc1ccc(S(=O)(=O)NCCC(=O)NCCOc2ccccc2)cc1,.,-11%,.,1%,4
